ELG1 genotoxic – inducers of genotoxicity in HEK293T ELG1-luciferase cells | HEK293T ELG1-luciferase reporter, luminescence, 16 h | Potency, µM (doses to about 46 µM), inactives show at the highest dose activity change, positive = activation, hits mostly activators | 1.3% of 330,000 active; also: % of control where 0% means no effect; nearly all actives have a fitted effect of over 60% in size
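Cells (2,000/well) expressing the ELG1-luciferase fusion are dosed by pin tool and kept 16 hr at 37 °C, 5% CO2. Signal comes from ONE-Glo luciferase reagent after 30 min at room temperature.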
SMN2 splice up – SMN2 splice variant enhancement. Potency, µM (highest dose often 46.1 µM), without a hit: at the top dose activity change, positive = activation, actives largely listed as activators. HEK293 SMN2-luciferase splicing reporter, luminescence, 30-36 h. 2.8% of 210,000 active; also: % of control where 0% means no effect; nearly all actives have a fitted effect of over 55% in size
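qHTS luciferase splicing reporter: luminescence rises when SMN2 exon 7 is included in transfected HEK293 cells. Compound exposure lasted 30-36 h at 37C, with 4.5 mM final sodium butyrate as control, followed by a ONE-Glo read.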
FLuc modulator – counter-screen for miR-21 project: firefly luciferase inhibitors or activators | P08659 | purified FLuc, Km substrates, luminescence inhibition | Potency, µM (titrated, usually from 57.5 µM), for the others: at the highest dose activity change, negative = inhibition, actives largely listed as inhibitors | 6.9% of 360,000 active;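 also: plate controls were vehicle for no effect and reference inhibitor for full effect; nearly all actives have a fitted effect of over 55% in size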
Target sequence (P08659 whole entry, looked up): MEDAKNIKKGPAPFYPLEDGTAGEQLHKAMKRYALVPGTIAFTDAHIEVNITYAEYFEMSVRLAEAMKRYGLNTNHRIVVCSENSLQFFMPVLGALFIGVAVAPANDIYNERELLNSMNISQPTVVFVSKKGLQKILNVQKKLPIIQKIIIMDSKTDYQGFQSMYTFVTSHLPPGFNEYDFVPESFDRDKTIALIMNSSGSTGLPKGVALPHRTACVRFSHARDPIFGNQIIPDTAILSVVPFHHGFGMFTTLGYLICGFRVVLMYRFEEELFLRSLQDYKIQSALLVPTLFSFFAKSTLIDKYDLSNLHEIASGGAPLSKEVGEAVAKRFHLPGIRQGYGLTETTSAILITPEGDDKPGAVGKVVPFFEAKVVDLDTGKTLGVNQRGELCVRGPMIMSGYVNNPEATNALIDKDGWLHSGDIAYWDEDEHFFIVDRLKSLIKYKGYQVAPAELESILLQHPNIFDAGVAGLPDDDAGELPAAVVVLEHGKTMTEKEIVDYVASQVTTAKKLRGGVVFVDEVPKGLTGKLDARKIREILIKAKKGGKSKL
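Biochemical qHTS of compounds, final roughly 60 µM downward over six points, against 10 nM purified firefly luciferase using Km concentrations of substrates (10 uM D-luciferin, 10 uM ATP) in Tris acetate pH 7.5 buffer; luminescence output.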
NPC1 prom act – activates the NPC1 promoter | Huh7 NPC1 promoter luciferase reporter, 24 h | Potency, µM (top dose mostly 9.22 µM), for inactives: at the top dose activation, most hits filed as activators | 2.4% of 320,000 active | AID 485313; also: % of control where 0% means no effect; nearly all actives have a fitted effect of over 60% in size
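Huh7 cells stably carrying NPC1 promoter–luciferase, plated in Opti-MEM with 10% FBS for 2 h, were exposed to compound in DMSO for 24 h at 37 °C; luciferase reagent was added for 10 min and luminescence read.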
Rab9 promoter act – Rab9 promoter activation | Potency, µM (highest dose often 9.22 µM), for inactives: at the top dose activation, negative = inhibition, actives largely listed as activators | AID 485297 | Huh7 Rab9 promoter-luciferase reporter, luminescence, 24 h | 2.8% of 320,000 active; also: % of control where 0% means no effect; nearly all actives have a fitted effect of over 60% in size
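Luciferase signal after 10 min detection reagent at ambient indicates Rab9 promoter upregulation; stably transfected Huh7 cells were treated 24 h with compound in DMSO at 37 °C, 5% CO2.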
* hit, by the source's call; ? = inconclusive; . = no result shown; [ ] = another dose, or the depositor's remark. In the library only some 7.5% were active in any assay of this set; here they are far more common. Calls follow the shape of the dose curve; as a rule, active = well fitted curve in the direction sought with a large enough effect; inconclusive = small, poorly fitted or top-dose-only effect, or another doubt; inactive = no such curve, though single readings can be large; an effect the other way counts as inactive or inconclusive. Potency is read from the fitted curve at half-maximal effect.

SMILES | ELG1 genotoxic | SMN2 splice up | FLuc modulator | NPC1 prom act | Rab9 promoter act
CCCCC1CCC(c2nc(-c3ccccn3)no2)CC1 (stereo not given) | ? | 11µM* | 2.7µM* | ? | ?
O=C(COC(=O)C1COc2ccccc2O1)NC(=O)NC1CCCC1 (stereo not given) | -1% | 11% | 2% | 0% | -1%
COc1ccc(NC(=O)c2cnn(-c3ccccc3)c2C)cc1 | ? | . | 3.8µM* | 2.5µM* | 0.4µM*
COc1cc(/C=C/c2ccc3cccc(O)c3n2)c(Br)cc1O | ? | . | ? | -1% | 3%
CCc1nc(SCC(=O)Nc2sc(C)c(C)c2C(=O)OC)c2ccccc2n1 | -1% | -23% | 1% | -5% | -3%
CCOc1ccc(Cc2nnc(SCC(=O)c3ccc(OC)cc3)o2)cc1 | -10% | -25% | 2% | 1% | -5%
Cc1ccc(COC(=O)c2nn(-c3ccccc3)nc2N)cc1 | 3% | -7% | ? | 0% | 10%
CCOc1ccccc1OCCC(=O)Nc1ccc2c(c1)OCO2 | 2% | . | . | . | .
O=C(Nc1nc2ccc(S(=O)(=O)N3CCCCC3)cc2s1)c1cccnc1 | -1% | -7% | ? | 4% | -4%
O=C(c1cc2cc(F)ccc2[nH]1)N1CCc2ccccc21 | ? | . | ? | 4µM* | 3.5µM*
O=C(CCn1c(=O)[nH]c2ccsc2c1=O)N1CCN(c2ccc([N+](=O)[O-])cc2)CC1 | -18% | . | 1% | 1% | 6%
Cc1ccc(-c2n[nH]c3c2C(c2cccc(O)c2)N(c2ccc(C(=O)O)cc2)C3=O)cc1 (stereo not given) | 1% | 4% | 8.5µM* | -2% | -2%
CC(=O)C(Cc1cnc(Cl)s1)(Cc1cnc(Cl)s1)C(C)=O | -2% | 5% | 6% | 0% | 2%
O=c1c2sc3ccccc3c2n(Cc2ccccc2)c(=O)n1CCc1ccccc1 | . | 3% | -6% | . | .
O=C(CSc1nccc(=O)[nH]1)c1cc2ccccc2o1 | 10% | . | 15µM* | -4% | 4%
O=C(c1ccc2c3n(nc2c1)-c1ccc(Cl)cc1CO3)N1CCOCC1 | 18µM* | . | 9.5µM* | 2µM* | ?
Oc1c(CN2CCOCC2)ccc2ccccc12 | 1% | . | -17% | -3% | -1%
COc1ccc(-c2cc(C(=O)N3CCCC3)no2)cc1 | 2.9µM* | . | 1.2µM* | 0.4µM* | 0.63µM*
O=C(NCCCn1ccnc1)c1cc(-c2cccs2)on1 | ? | -2% | ? | ? | 3.2µM*
COc1ccc(S(=O)(=O)c2c(O)c3ccc(C(=O)Nc4ccccc4F)cc3[nH]c2=O)cc1 | 0%[9.26 µM] | . | -17% | -4% | 4%
CC(=O)Nc1ccc(-c2nc3cc(Cl)ccc3o2)cc1 | 2.1µM* | . | 1.3µM* | 0.5µM* | 0.79µM*
COc1ccccc1/C=N/Nc1nncc2ccccc12 | ? | 10µM* | 9.5µM* | ? | 3.5µM*
c1ccc(Nc2nc(-c3cccs3)cs2)nc1 | ? | 3.2µM* | 0.76µM* | ? | ?
O=C(COC(=O)c1cccc(S(=O)(=O)N2CCCCC2)c1)NC1CCCc2ccccc21 (stereo not given) | 0% | 13% | -1% | -2% | 0%
CCn1cc(C(=O)Nc2ccccc2C(=O)OC)c(=O)c2ccc(C)nc21 | ? | 11µM* | 3.4µM* | 0.56µM* | 1.1µM*
SMILES | ELG1 genotoxic | SMN2 splice up | FLuc modulator | NPC1 prom act | Rab9 promoter act
O=C(CC1C(=O)NCCN1C/C=C/c1ccccc1)NCCc1cccnc1 (stereo not given) | 11% | . | -16% | -1% | 15%
O=C(Nc1ccc(Cl)cc1)Nc1ccc(-c2cnco2)cc1 | 8% | . | -4% | 5% | 2%
Cn1c2ccccc2c(=O)c2cc(C#Cc3ccc(N)cc3)ccc21 | 6% | . | 6µM* | ? | ?
CCC(=O)NC(=S)Nc1ccc(-c2nc3ccccc3s2)cc1 | ? | 5µM* | 0.76µM* | 0.45µM* | 1.6µM*
CCN(CC)C(=O)CSc1ncnc2c(-c3cccs3)nsc12 | 11% | 13% | -12%[2.3 µM] | ? | 3.2µM*
O=C(NCCc1ccccc1F)c1cccc2cccnc12 | ? | . | 17µM* | 3.2µM* | 1.8µM*
O=C(COc1ccc(NC(=O)c2cccs2)cc1)c1ccc(F)cc1 | 22% | . | 1.9µM* | 11% | 18%
CCOC(=O)c1ccc(NC(=O)c2ccc[n+]([O-])c2)cc1 | -1% | . | 6% | -4% | 2%
N#Cc1ccccc1NC(=O)c1ccc2c(c1)OCCO2 | ? | . | 21µM* | ? | ?
COc1ccc(C(CNC(=O)c2oc3ccc(OC)cc3c2C)N2CCCC2)cc1 (stereo not given) | 0% | . | -8% | -2% | -13%
CCC(=O)N1CCc2cc(S(=O)(=O)NCCC(=O)NCc3ccccc3Cl)ccc21 | 1% | -19% | -1% | -2% | 1%
COc1cc2c(cc1OC)-c1nnc(C)n1C1(CCCC1)C2 | 6% | 2% | 2% | 0% | -4%
COc1ccccc1C(=O)NNC(=O)c1csc(N2CCOCC2)n1 | -7% | . | 9.5µM* | 7% | -2%
C=CCn1c(SCC(=O)Nc2cccnc2Cl)nnc1-c1ccc(C(C)(C)C)cc1 | -3% | . | 21µM* | -2% | 3%
O=C(NNC(=S)NC1CCCCC1)c1sc2ccccc2c1Cl | -3% | -18% | ? | 5% | -5%
Cc1c(CCC(=O)N2CCC(C(=O)NCCCCCC(=O)O)CC2)c(=O)oc2cc3oc4c(c3cc12)CCCC4 | 9% | . | 13µM* | -3% | -39%
N#C/C(=C\c1ccc(F)c(Br)c1)C(=O)NC1CC1 | 10µM* | . | ? | 3.2µM* | 4µM*
Cc1ccc(OCc2nc(-c3cccs3)no2)c([N+](=O)[O-])c1 | ? | 2.8µM* | 0.76µM* | 0.4µM* | 0.25µM*
O=C(O)c1ncn(Cc2ccccc2)c1C(=O)O | 1% | . | 7% | 1% | -1%
COC(=O)CCCNC(=O)c1ccc2oc(CCCc3ccccc3)nc2c1 | 11% | . | ? | 25% | ?
Cc1ccccc1C(=O)NNc1ncnc2c1cnn2-c1cccc(Cl)c1 | . | . | 4% | . | .
Cc1ccc(C(=O)NCc2nnc(SCC(=O)Nc3ccccc3)n2C)cc1 | -2% | -2% | 21µM* | 0% | -2%
COc1ccc(C)cc1NC(=O)CSc1nnnn1C1CCCC1 | 0% | . | -2% | -6% | 3%
O=C(CSc1nc2ncccc2[nH]1)NCc1ccco1 | 0% | . | 5% | 3% | -2%
COc1ccc(/C=C2\Oc3cc(OCC(N)=O)ccc3C2=O)cc1OC | 3% | . | 12µM* | -5% | 7%
CC(NC(=O)c1cc(COc2cccc(C(F)(F)F)c2)on1)c1nccs1 (stereo not given) | ? | . | 15µM* | ? | 2.8µM*
O=C(Nc1ccon1)c1ccc(Br)s1 | -4% | . | -12% | 12% | 9%
O=C(c1ccco1)N1CCN(C(c2cccs2)c2nnnn2C2CCCC2)CC1 (stereo not given) | 2% | 2% | 5% | -1% | -4%

Source: PubChem
